Only some compounds are listed: those with a hit (about 6.1% of all), similar ones and a draw of the others.
ATXN viability – reduces viability in counter-screen for ATXN expression inhibitors. Potency, µM (highest dose often 56.7 µM), hits mostly cytotoxic. actives 0.49% (n = 400,000). S2 cells (HEK-293 line with an ATXN2-luciferase reporter) viability, CellTiter-Fluor protease fluorescence, 24 h; note: nearly all actives have a fitted effect of over 40% in size
ATXN2 expr inh – reduces ATXN2 reporter expression in HEK-293 cells; Potency, µM (highest dose often 57 µM), without a hit: at the top dose activity change, negative = inhibition, hits mostly inhibitors; actives 0.72% (n = 360,000); HEK-293 ATXN2-luciferase reporter, luminescence, 24 h; note: % is set by controls: 0 for no effect and ±100 for the full control effect; nearly all actives have a fitted effect of over 55% in size
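qHTS (up to 57 uM final) was run with 24 h compound exposure of reporter cells at 37 °C. Each well was multiplexed: SteadyGlo luminescence measured ATXN2-luciferase expression after a fluorogenic Gly-Phe-AFC viability readout (25 uM final).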
VP16 counter – counter-screen for ROR gamma inhibitors: Gal4-VP16 reporter. Drosophila S2 Gal4-VP16 UAS-luciferase, luminescence, 20 h. Potency, µM (top dose mostly 53.6 µM), inactives show at the top dose activity, negative = inhibition, usual class: inhibitors. actives 3.5% (n = 310,000);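 note: Gal4-VP16 expression switched on by copper sulfate through the metallothionein promoter; % is set by controls: 0 for no effect and ±100 for the full control effect; nearly all actives have a fitted effect of over 50% in size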
RORgamma inh – blocks mouse ROR gamma transcriptional activity | P51450 | Drosophila S2 Gal4-RORgamma UAS-luciferase reporter, 20 h | Potency, µM (doses to about 53.6 µM), for inactives: at the highest dose activity change, negative = inhibition, hits mostly inhibitors | actives 5.4% (n = 310,000) | AID 2551; note: % is set by controls: 0 for no effect and ±100 for the full control effect; nearly all actives have a fitted effect of over 60% in size
Target sequence (P51450 whole entry, looked up, the tested form may be a part): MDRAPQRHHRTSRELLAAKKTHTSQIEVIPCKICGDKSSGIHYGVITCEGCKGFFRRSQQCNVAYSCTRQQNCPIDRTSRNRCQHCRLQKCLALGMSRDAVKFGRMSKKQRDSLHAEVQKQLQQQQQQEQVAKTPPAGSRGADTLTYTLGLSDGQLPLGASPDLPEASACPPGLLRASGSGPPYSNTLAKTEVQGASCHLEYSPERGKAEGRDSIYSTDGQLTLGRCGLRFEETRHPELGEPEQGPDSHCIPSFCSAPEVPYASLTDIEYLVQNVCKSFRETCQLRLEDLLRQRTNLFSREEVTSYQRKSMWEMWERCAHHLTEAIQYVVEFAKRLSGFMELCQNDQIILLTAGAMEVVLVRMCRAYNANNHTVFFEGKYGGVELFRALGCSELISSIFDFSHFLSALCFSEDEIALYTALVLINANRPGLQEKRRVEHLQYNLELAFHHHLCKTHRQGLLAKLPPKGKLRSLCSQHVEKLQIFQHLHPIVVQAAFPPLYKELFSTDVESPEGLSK
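Luciferase reporter read in Schneider cells carrying Gal4-RORγ (mouse) and UAS-Photinus luciferase; cells given compound 1 h before 700 uM copper sulfate induction, then incubated 20 h at ambient temperature.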
TGFb inhibitor – inhibitors of TGF-b signaling. HepG2 CAGA-GFP TGF-b/SMAD3 reporter, GFP fluorescence, 18 h; TGF-beta stimulated, 500 pg/mL final. Potency, µM (doses to about 46.1 µM), inactives show at the highest dose activity, negative = inhibition, usual class: inhibitors. actives 1.2% (n = 410,000); note: % is set by controls: 0 for no effect and ±100 for the full control effect; nearly all actives have a fitted effect of over 65% in size
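Read-out: total well GFP (ex488/em500-530) summed from mean per-cell fluorescence. Cells: HEPG2 CAGA-GFP, 1% FBS DMEM, 18 h at 37 degrees C with 500 pg/mL final TGF-beta. Unstimulated wells served as the full-inhibition control; stimulated DMSO wells = 0%.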
HepG2 tox – kills HepG2 cells in TGF-b inhibitor counter-screen; HepG2 CAGA-GFP viability, ATP luminescence, 18 h; Potency, µM (top dose mostly 46.1 µM), inactives show top-dose activity change, negative = cytotoxicity, hits mostly cytotoxic; actives 0.76% (n = 410,000); AID 588856
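CellTiter-Glo luminescence gave cytotoxicity after 18 hours at 37 degrees C. The cells were HepG2 CAGA-GFP in 1% FBS DMEM, stimulated with 500 pg/mL TGF-beta after compound addition. %Activity was normalised to no-cell wells (complete cell-killing) and DMSO (no toxicity), and curves were fitted and classified.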
Active calls of the source: *; i = inactive; ? = inconclusive; / = no result given; [ ] = remark or other dose. Calls come from the whole dose curve; as a rule, active = well fitted curve in the direction sought with a large enough effect; inconclusive = small, poorly fitted or top-dose-only effect, or another doubt; inactive = no such curve, though single readings can be large; an effect the other way counts as inactive or inconclusive. Potency is the fitted concentration of half-maximal effect.

SMILES | ATXN viability | ATXN2 expr inh | VP16 counter | RORgamma inh | TGFb inhibitor | HepG2 tox
CC(C)N1CCc2c(sc(NC(=O)c3cc4cc([N+](=O)[O-])ccc4s3)c2C(N)=O)C1 | / | ? | ? | ? | ? | 13µM*
CCCCC(CC)CNC(=O)Cc1ccc(-n2c(=O)[nH]c3ccccc3c2=O)cc1 (configuration not stated) | ? | -14% | / | / | ? | -29%
Cc1c(NC(=O)Nc2ccc(Br)cc2F)sc2nc3n(c(=O)c12)CCC(C)CC3 (configuration not stated) | i | 6% | / | / | -21% | -21%
O=[N+]([O-])c1cc(Cl)cc(/C=N/Nc2nc3ccccc3s2)c1O | ? | ? | 2.2µM* | 0.89µM* | 8% | -12%
O=S(=O)(c1ccc2nc(Nc3ccc(Br)cc3F)ccc2c1)N1CCCC1 | i | -7% | / | / | 1% | -31%
Cc1ccc(C(=O)Oc2ccc(/C=C3\C(=N)N4N=C(N5CCOCC5)SC4=NC3=O)cc2)cc1 | i | 5% | 13µM* | ? | -12% | -16%
COc1ccc(CCN(C)C2CC(=O)N(c3ccccc3)C2=O)cc1OC (configuration not stated) | i | 17% | 16µM* | ? | -5% | -1%
Cc1cc(C)cc(NC(=O)c2cc(S(=O)(=O)NCc3ccco3)ccc2F)c1 | i | ? | 10µM* | -18% | -8% | -21%
COc1ccc(N2C(=O)CC(N(C)CCc3ccc(OC)c(OC)c3)C2=O)cc1 (configuration not stated) | ? | -2% | -16% | 7% | 4% | 8%
O=S(=O)(NCc1ccccn1)C(F)(F)F | i | -5% | ? | 1.4µM* | -2% | 20%
CC(C)c1cc(C(=O)N/N=C/c2c[nH]c3ccccc23)n[nH]1 | i | 12% | -11% | 0% | 5% | -13%
O=C(CSc1oc(-c2ccco2)nc1S(=O)(=O)c1ccc(Br)cc1)c1ccccc1 | i | -22% | / | / | -22% | -13%
CC(C)CC1=NN(C(=O)c2ccco2)C(O)(C(F)(F)F)C1 (configuration not stated) | i | -7% | 14µM* | 6.3µM* | -2% | 0%
COc1cc(N(C)C)c(OC)cc1/C=C1\C=Cc2ccccc21 | / | / | / | / | -26% | -24%
COC(=O)[C@@H]1[C@H]2C[C@@H]3c4[nH]c5ccccc5c4CCN3C[C@@H]2CC[C@@H]1O | / | 11% | / | / | / | /
CN(Cc1ccccc1)c1ccc(/C=C/c2sc3ccccc3[n+]2C)cc1 | / | / | / | / | 3.2µM* | -34%
C[C@@H](c1ccccc1)N1C(=O)[C@@H]2[C@H]3C(=CC[C@H]2C1=O)C(=O)[C@H]1O[C@H]1[C@H]3O | / | / | ? | 3.5µM* | / | /
CCOc1ccc(-n2cc(-c3ccc(OC)c(OC)c3)[nH]c2=S)cc1 | i | -3% | ? | 1.3µM* | 0% | -1%
Cc1ccccc1Nc1c(-c2ccccn2)nc2ccccn12 | ? | / | -3% | 31% | ? | -67%
Cc1ccccc1S(=O)(=O)Cc1ccc(C(=O)N2CCN(c3cccc(C)c3C)CC2)o1 | 18µM* | 13µM* | 3%[0.365 µM] | 30% | ? | -17%
CCCCC/C=C\C/C=C\C/C=C\C/C=C\CCCCCC(N)=O | / | / | 7% | -2% | / | /
COc1cccc2cc(-c3nc(-c4ccccc4F)no3)c(=O)oc12 | / | / | / | / | 1% | -5%
CN(N=O)C(=O)N[C@@H]1[C@@H](O)[C@H](O)[C@@H](CO)O[C@@H]1O | i | 9% | / | / | / | /
O=C(Cn1nnc(-c2ccccc2)n1)N/N=C/c1cccc([N+](=O)[O-])c1O | i | 2% | ? | 1.8µM* | -4% | -10%
Cc1nn(C)c2nc(NNC(=O)Nc3cc(Cl)nc(Cl)c3)cc(C(C)C)c12 | / | / | 16µM* | -18% | / | /
